14 molecules from PubChem BioAssay can be followed below.

Test [1] can be described thus: binders of probe aFSTL3 on microarray, primary screen, stem cell growth factor project, biochemical, small-molecule microarray, fluorescence 635/667 (AID 1064).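 Further: measures binding of the biotinylated anti-FSTL3 antibody to printed compounds.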 Particulars: higher = more signal.
A short description of test [2]: binders from COS7 lysate, DM2A8 probe, primary screen, torsin A project, cell lysate, small-molecule microarray, fluorescence 635/667 (AID 1065). To be noted: higher = more signal, COS7 lysate expressing mutant human TOR1A.
Test [3] is described as follows: binders of probe aFGF2 on microarray, primary screen, stem cell growth factor project, biochemical, small-molecule microarray, fluorescence 635/667 (AID 1067).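 Further: measures binding of biotinylated aFGF2 protein to printed compounds on slides; z-score merges feature fluorescence and signal-to-noise across triplicate slides.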 Particulars: higher = more signal.
Test [4] can be described thus: binders of probe aFGF10 on microarray, primary screen, stem cell growth factor project, biochemical, small-molecule microarray, fluorescence 635/667 (AID 1071).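 Further: score merges 667 nm spot intensity and signal to noise from triplicate slides.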 To be noted: higher = more signal.
The target in test [5] is Neurogenic locus notch homolog protein 2 (Homo sapiens) (UniProt Q04721). Briefly: Notch2 binders on small-molecule microarrays, primary screen, biochemical, small-molecule microarray, 635 nm fluorescence, stem cell growth factors (AID 1073). Particulars: Notch2 binding, higher = more signal.
Neurogenic locus notch homolog protein 2 (Homo sapiens), sequence (Q04721 whole entry, looked up, canonical isoform): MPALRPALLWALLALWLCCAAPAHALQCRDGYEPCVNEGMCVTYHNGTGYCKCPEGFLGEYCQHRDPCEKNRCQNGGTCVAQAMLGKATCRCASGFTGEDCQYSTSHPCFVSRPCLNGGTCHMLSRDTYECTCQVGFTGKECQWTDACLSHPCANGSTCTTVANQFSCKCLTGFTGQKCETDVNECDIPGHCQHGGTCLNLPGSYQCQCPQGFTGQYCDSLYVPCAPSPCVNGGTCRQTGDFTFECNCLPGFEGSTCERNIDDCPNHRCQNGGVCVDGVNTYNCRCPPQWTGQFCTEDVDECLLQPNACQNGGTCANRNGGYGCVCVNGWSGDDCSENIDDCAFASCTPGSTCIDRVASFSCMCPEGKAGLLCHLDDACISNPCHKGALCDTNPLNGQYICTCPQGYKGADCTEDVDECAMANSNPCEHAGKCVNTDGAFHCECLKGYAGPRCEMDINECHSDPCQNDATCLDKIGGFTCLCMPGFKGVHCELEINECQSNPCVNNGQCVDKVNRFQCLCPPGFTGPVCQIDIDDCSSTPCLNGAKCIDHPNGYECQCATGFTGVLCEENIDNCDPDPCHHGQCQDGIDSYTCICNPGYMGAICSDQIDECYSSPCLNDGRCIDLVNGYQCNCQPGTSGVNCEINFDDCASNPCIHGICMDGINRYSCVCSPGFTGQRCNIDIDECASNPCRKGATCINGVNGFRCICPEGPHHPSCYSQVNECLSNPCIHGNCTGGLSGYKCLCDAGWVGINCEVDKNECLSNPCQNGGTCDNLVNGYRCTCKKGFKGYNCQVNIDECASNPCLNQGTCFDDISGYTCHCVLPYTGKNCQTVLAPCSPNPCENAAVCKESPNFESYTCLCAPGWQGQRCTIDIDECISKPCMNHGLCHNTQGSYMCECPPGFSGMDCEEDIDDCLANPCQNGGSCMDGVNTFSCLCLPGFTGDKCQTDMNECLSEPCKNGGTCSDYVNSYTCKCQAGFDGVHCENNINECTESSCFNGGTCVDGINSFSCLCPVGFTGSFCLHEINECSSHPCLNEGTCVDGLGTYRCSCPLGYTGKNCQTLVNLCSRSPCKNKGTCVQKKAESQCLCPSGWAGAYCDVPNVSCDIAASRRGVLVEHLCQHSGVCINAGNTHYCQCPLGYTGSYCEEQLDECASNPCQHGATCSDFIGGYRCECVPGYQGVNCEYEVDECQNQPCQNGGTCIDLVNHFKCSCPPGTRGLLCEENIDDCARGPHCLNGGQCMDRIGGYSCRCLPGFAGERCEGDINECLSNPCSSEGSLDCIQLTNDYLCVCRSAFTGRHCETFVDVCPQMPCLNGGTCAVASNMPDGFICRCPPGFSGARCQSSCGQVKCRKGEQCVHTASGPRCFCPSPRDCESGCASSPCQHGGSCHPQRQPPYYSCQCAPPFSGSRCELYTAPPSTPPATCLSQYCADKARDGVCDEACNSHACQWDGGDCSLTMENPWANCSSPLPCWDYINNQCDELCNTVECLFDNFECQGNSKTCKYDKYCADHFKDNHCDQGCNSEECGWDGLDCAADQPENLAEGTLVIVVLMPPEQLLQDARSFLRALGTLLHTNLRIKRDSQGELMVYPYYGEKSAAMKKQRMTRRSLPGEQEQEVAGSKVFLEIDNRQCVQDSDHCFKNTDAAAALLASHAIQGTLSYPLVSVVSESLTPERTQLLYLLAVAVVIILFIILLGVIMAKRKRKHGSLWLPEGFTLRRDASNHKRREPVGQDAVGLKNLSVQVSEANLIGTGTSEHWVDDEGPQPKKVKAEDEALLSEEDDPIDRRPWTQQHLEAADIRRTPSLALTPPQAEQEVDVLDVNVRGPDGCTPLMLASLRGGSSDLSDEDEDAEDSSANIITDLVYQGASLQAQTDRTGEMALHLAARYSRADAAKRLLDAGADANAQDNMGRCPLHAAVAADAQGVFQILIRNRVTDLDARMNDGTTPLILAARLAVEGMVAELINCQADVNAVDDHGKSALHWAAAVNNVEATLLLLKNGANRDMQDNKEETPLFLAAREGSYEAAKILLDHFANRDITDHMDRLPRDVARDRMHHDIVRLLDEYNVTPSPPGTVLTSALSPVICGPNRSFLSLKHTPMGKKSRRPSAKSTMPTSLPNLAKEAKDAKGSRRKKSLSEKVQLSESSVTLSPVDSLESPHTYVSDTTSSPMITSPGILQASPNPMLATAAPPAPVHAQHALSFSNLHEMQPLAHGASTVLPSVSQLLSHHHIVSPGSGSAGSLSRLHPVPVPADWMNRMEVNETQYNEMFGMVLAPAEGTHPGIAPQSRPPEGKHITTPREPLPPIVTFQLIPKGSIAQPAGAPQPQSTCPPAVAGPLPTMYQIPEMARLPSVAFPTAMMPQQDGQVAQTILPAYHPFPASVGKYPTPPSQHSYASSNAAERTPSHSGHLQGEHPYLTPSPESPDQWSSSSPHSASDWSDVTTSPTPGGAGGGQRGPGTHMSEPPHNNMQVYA
In test [6] the target is Pro-neuregulin-1, membrane-bound isoform (Homo sapiens) (UniProt Q02297). Briefly: NRG1 binders on small-molecule microarrays, primary screen, psychiatric disease protein project, biochemical, small-molecule microarray, fluorescence 635/667 (AID 1075).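 Further: score combines 667 nm spot fluorescence with signal to noise.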 To be noted: NRG1 binding, 635 nm fluorescence, higher = more signal.
Pro-neuregulin-1, membrane-bound isoform (Homo sapiens), sequence (Q02297 whole entry, looked up, the tested form may be a part, canonical isoform): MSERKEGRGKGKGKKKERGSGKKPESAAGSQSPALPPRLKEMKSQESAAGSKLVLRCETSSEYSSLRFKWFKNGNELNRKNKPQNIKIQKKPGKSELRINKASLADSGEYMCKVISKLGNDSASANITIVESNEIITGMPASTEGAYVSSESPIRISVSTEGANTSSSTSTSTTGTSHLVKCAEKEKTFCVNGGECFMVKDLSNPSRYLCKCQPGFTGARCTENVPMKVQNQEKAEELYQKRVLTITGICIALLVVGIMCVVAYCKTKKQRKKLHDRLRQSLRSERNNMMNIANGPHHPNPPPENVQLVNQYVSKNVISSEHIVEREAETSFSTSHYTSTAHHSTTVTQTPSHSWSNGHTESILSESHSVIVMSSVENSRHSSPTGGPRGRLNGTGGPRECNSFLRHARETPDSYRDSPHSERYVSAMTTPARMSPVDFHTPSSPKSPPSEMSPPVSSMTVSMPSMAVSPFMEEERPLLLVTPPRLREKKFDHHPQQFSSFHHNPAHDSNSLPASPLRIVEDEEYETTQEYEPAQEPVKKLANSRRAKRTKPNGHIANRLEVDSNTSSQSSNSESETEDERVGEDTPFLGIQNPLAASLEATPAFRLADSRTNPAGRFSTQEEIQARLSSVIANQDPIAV
Test [7] has as its system Neuregulin-1 EGF-like domain. Briefly: binders of neuregulin-1 EGF-like domain, primary screen, biochemical, small-molecule microarray, 635 nm fluorescence (AID 1081).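 Further: binding of the protein to compounds printed on small-molecule microarray slides.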 Particulars: small-molecule microarray binding, higher = more signal.
Test [8] in a line: FRG1 promoter luciferase signal modulators, primary screen, FRG1 inhibition for FSHD, cell-based, C2C12 myotubes, firefly/Renilla luciferase, luminescence (AID 1084). To be noted: higher = more signal, called active from +8 up or from −8 down.
The nature of test [9]: binders of probe aFST on microarray, primary screen, stem cell growth factor project, biochemical, small-molecule microarray, fluorescence 635/667 (AID 1086).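 Further: score merges 667 nm fluorescence with signal-to-noise of each printed compound spot.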 Particulars: higher = more signal.
Test [10] is described as follows: binders of probe aHhip on microarray, primary screen, stem cell growth factor project, biochemical, small-molecule microarray, fluorescence 635/667 (AID 1087).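 Further: score merges spot fluorescence at 667nm with spot signal to noise ratio.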 Particulars: higher = more signal.

The source made the active and inactive calls.

Turning to `COC(=O)[C@@]1(Cc2ccc(F)cc2)[C@H]2c3cc(C(=O)N4CCCC4)n(C)c3C[C@H]2CN1C(=O)c1ccccc1`, the composite z-score in [1] was 1.18; in test [2], 0.155; in test [3], 0.404; in [4] it was 0.779; in test [5], 1.69; in test [6], 2.15. Moreover, the composite z-score in test [7] was 1.34; in test [9] it was 0.951; in test [10], -0.0645. The z-score in test [8] is -0.234 (inactive).

Regarding `Cc1ccc(S[C@]2(C(=O)NC(C)C)CC(=O)N(Cc3ccccc3Cl)[C@@H]2c2ccc(CO)cc2)cc1`, the composite z-score was 0.827 in test [1]; -1.59 in test [2]; -0.0474 in test [3]; -0.519 in test [4]; -0.266 in test [5]; 1.03 in test [6]. Besides, the composite z-score in test [7] is 1.37; in test [9], -0.519; in [10], -0.169. Moreover, in test [8], the z-score was -3.34 (inactive).

On to `CC1CC/C=C\[C@H]2OC34C=CCN(CCN5CCOCC5)C(=O)[C@H]3N(C(C)CO)C(=O)[C@@H]4C2C(=O)O1` (stereo not given in full), for which the composite z-score in [1] is -0.246; in test [2], -1.61; in test [3] it was -0.125; in [4] it was -0.467; in [5] it was -0.939; in test [6] it was -1.14. Moreover, the composite z-score is 0.737 in [7], -0.311 in test [9] and -0.0672 in test [10]. The z-score in [8] was -0.203 (inactive).

`COc1ccc([Si](C)(C)[C@H]2[C@H](CCO)O[C@@]3(C(=O)N(Cc4ccccc4)c4ccc(N5CCOC5=O)cc43)[C@@H]2C)cc1`: the composite z-score in test [1] was -0.226; in [2] it was 0.0044; in [3] it was -0.126; in test [4], 0.522; in [5], 0.591; in [6], 0.872. The composite z-score in test [7] was 0.828; in test [9], 0.135; in [10], -0.226. Further, the z-score in test [8] is -2.79 (inactive).

Consider `CC(C)C[C@@H]1NC(=O)[C@@]23C(=O)N[C@@H](Cc4ccccc4)C2[C@H](C)[C@@]2(C)O[C@H]2C3/C=C/C/C=C\CNC(=O)[C@@H](C)NC1=O` (stereo not given in full), for which the composite z-score was -0.296 in [1]; 0.183 in test [2]; -0.0963 in [3]; 0.392 in [4]; -0.211 in test [5]; 1.1 in test [6]. For the same molecule, the composite z-score in [7] is -0.483; in test [9], -0.414; in test [10], -0.12. In test [8], the z-score was 0.677 (inactive).

As for `CCOC(=O)C[C@H]1[C@H](OC(=O)c2cc3ccccc3oc2=O)[C@@H](NC(=O)c2ccc3ccccc3c2)c2cc(OCCCO)ccc2N1C(=O)Cc1ccc(OC)cc1`, the composite z-score in test [1] was -0.59; in test [2] it was -0.0976; in [3], -0.196; in test [4] it was 0.531; in test [5], 0.759; in [6], 0.711. The composite z-score in test [7] was found to be 0.936; in test [9], 0.73; in test [10] it was 0.0505. Further, the z-score in test [8] is -0.0206 (inactive).

Regarding `COC(=O)c1c2oc(c1C(=O)OC)C(=O)N1CCC[C@H]1Cn1nncc1CN(Cc1ccccc1)C(=O)N[C@H](CO)CC2`, the composite z-score in test [1] is 1.31; in test [2] it was 0.0712; in test [3] it was -0.0597; in [4] it was 0.627; in [5], 0.201; in [6], 0.655. In addition, the composite z-score in test [7] is 0.803; in test [9] it was -0.152; in test [10] it was -0.353. Moreover, the z-score in test [8] was -0.606 (inactive).

As for `C=CCN1C(=O)[C@]2(O[C@H](CCO)[C@@H]([Si](C)(C)c3ccc(OC)cc3)[C@@H]2C)c2cc(NC(=O)c3ccc(OC)cc3)ccc21`, the composite z-score is -0.429 in test [1]; 0.421 in test [2]; -0.105 in test [3]; 0.3 in test [4]; 0.384 in test [5]; 0.686 in [6]. The composite z-score was 1.09 in [7], 0.346 in test [9] and -0.204 in test [10]. Besides, in test [8], the z-score was -3.52 (inactive).

As for `C=CCN1C(=O)[C@@]2(O[C@@H](CCO)[C@H]([Si](C)(C)c3ccc(OC)cc3)[C@H]2C)c2cc(N3CCOC3=O)ccc21`, the composite z-score in [1] was -0.0204; in [2], 0.0241; in test [3], -0.0455; in test [4], 0.448; in [5], 0.165; in [6], 1.21. In addition, the composite z-score is 1.09 in test [7], 0.162 in [9] and -0.236 in test [10]. Moreover, the z-score in [8] is -1.66 (inactive).

Regarding `COCCOC(=O)N1C(=O)[C@@]2(c3cc(C#CCNC(N)=O)ccc31)[C@H](c1ccc(OCCO)cc1)N1[C@H](c3ccccc3)[C@H](c3ccccc3)OC(=O)[C@H]1[C@@H]2C(=O)NC[C@H](O)c1ccccc1`, the composite z-score in [1] is -0.0349; in test [2], 0.907; in test [3] it was -0.0881; in test [4], 0.417; in test [5], 1.25; in [6], 0.46. In addition, the composite z-score in [7] was 0.77; in test [9] it was 0.506; in test [10] it was -0.215. Moreover, the z-score in test [8] was 0.499 (inactive).

As for `COc1ccc([Si](C)(C)[C@H]2[C@H](CCO)O[C@@]3(C(=O)N(Cc4ccc(N5C(=O)c6ccccc6Oc6ccccc65)cc4)c4ccccc43)[C@@H]2C)cc1`, the composite z-score is 0.603 in test [1]; -0.352 in test [2]; -0.081 in test [3]; 0.251 in test [4]; -0.389 in test [5]; 0.0473 in [6]. In addition, the figures for the composite z-score in [7], in [9] and in [10] were 0.644, -0.601 and -0.284, respectively. Moreover, the z-score in [8] is -3.69 (inactive).

Take `C=C(CCCC)C(=O)CC[C@H](OC(C)=O)c1ccc(OCCO)cc1`: the composite z-score in [1] was -0.222; in [2], -0.0212; in test [3], -0.214; in test [4], -0.253; in test [5], -0.989; in test [6], -0.189. Also, the figures for the composite z-score in test [7], in test [9] and in test [10] were -0.67, -0.358 and 3.01, respectively. In addition, the z-score in test [8] was 0.38 (inactive).

Take `C=C[C@@H](C)[C@@H](OC(=O)Nc1ccc(SC)cc1)c1ccc(OCCO)cc1`: the composite z-score in [1] was 0.004; in test [2], 0.81; in test [3] it was 0.0918; in [4], 0.447; in [5], -0.202; in test [6] it was 1.41. The results for the composite z-score in test [7], in [9] and in [10] were 1.26, 0.051 and 0.0373, respectively. The z-score in test [8] was 10.5 (active).

With `[N-]=[N+]=NCc1ccccc1[C@@H]1OC(c2ccc(OCCCO)cc2)=N[C@]1(Cc1ccccc1N=[N+]=[N-])C(=O)NCCN1CCOCC1`, the composite z-score in [1] was -0.0579; in [2] it was 0.909; in test [3] it was 0.088; in test [4], 0.828; in test [5], 1.56; in test [6], 1.19. In addition, the composite z-score was 1.25 in test [7], 1.11 in [9] and -0.213 in test [10]. Also, in test [8], the z-score was 0.982 (inactive).
